From the antibiotic and cytotoxicity screens of Wong et al. (2023) come the findings set out here.

About 3,300 (8.5%) of roughly 39,000 compounds were called active. The sample holds actives, similar compounds and a random draw of the others, so the mix is not that of the screen.

In this test the test system is HepG2. The experiment in a line: cytotoxicity call (relative viability < 0.9). The following applies: 10 µM.
In the case of `C[C@H](CO)N1C[C@H](C)[C@H](CN(C)Cc2ccc(C(F)(F)F)cc2)OCCCC[C@H](C)Oc2ccc(NC(=O)Cc3ccccc3)cc2C1=O`, the cytotoxicity call was “inactive”.

For `O=C(OC1Cc2c(O)cc(O)cc2OC1c1cc(O)c(O)c(O)c1)c1cc(O)c(O)c(O)c1` (configuration not stated), the cytotoxicity call was “inactive”. Next, `Cc1oc(C(C)(C)C)cc1C(=O)Nc1ccc(C(C)C)cc1`: “inactive”; `O=C(O[C@@H]1O[C@H]2COC(=O)c3cc(O)c(O)c(O)c3-c3c(cc(O)c(O)c3O)C(=O)O[C@@H]([C@H]1O)[C@@H]2OC(=O)c1cc(O)c(O)c(O)c1-c1c(C(=O)O)cc(O)c(O)c1O)c1cc(O)c(O)c(O)c1`: “active”. The entry for `C[C@@H]1CN([C@@H](C)CO)C(=O)c2cc(NC(=O)Nc3ccc4c(c3)OCO4)ccc2O[C@@H](C)CCCCO[C@@H]1CN(C)C(=O)Cc1ccccc1` is “inactive”; for `COc1ccc(S(=O)(=O)Nc2ccc3c(c2)C(=O)N([C@H](C)CO)C[C@H](C)[C@H](CN(C)Cc2ccc(Cl)c(Cl)c2)O3)cc1` it is “inactive”; for `O=C(O)c1cc(O)c2c(O)c3c(O[C@H]4O[C@H](CO)[C@@H](O)[C@H](O)[C@H]4O)cccc3c(-c3c4cc(C(=O)O)cc(O)c4c(O)c4c(O[C@H]5O[C@H](CO)[C@@H](O)[C@H](O)[C@H]5O)cccc34)c2c1` it is “active”. `CCCc1cc(=O)nc(SCC(N)=O)[nH]1`: the cytotoxicity call is “inactive”. For `CC(C)(Sc1cc(C(C)(C)C)c(O)c(C(C)(C)C)c1)Sc1cc(C(C)(C)C)c(OC(=O)CCC(=O)O)c(C(C)(C)C)c1`, the cytotoxicity call is “inactive”. The entry for `C[C@@H]1CN([C@@H](C)CO)C(=O)c2cccc(NC(=O)CCCCCC(=O)Nc3ccccc3N)c2O[C@@H]1CN(C)CC1CCCCC1` is “active”; for `CNCc1ccccc1.Cl` it is “inactive”; for `Cc1ccc(S(=O)(=O)Nc2ccc3c(c2)C(=O)N([C@@H](C)CO)C[C@H](C)[C@H](CN(C)C(=O)Nc2c(C)noc2C)OCCCC[C@@H](C)O3)cc1` it is “inactive”.

In the case of `O=C(N[C@H](c1ccc(F)cc1)c1ccc2ccccc2n1)C1CCN(Cc2ccc3ccccc3n2)CC1`, the cytotoxicity call was “inactive”. `COc1ccc(COC[C@]23N=C4Sc5ccc([N+](=O)[O-])cc5C(=O)N4[C@H](c4ccccc4O2)[C@H]3CO[Si](C)(C)C(C)(C)C)cc1`: the cytotoxicity call is “inactive”. Next, `CN(CC=Cc1ccccc1)Cc1cccc2ccccc12.Cl`: “inactive”. Turning to `Cc1noc(C)c1S(=O)(=O)Nc1ccc2c(c1)CC(=O)N([C@H](C)CO)C[C@H](C)[C@@H](CN(C)S(=O)(=O)c1ccc(Cl)cc1)O2`, the cytotoxicity call is “inactive”. As to `COc1ccc([Si](C)(C)[C@H]2[C@H](CCO)O[C@@]3(C(=O)N(Cc4ccc(N5CCCCC5=O)cc4)c4ccccc43)[C@@H]2C)cc1`, the cytotoxicity call is “inactive”. Next, `C[C@H](CO)N1C[C@H](C)[C@H](CN(C)S(=O)(=O)c2ccc(F)cc2)Oc2cc(C#Cc3ccncc3)ccc2S1(=O)=O`: “active”; `C[C@@H]1CN([C@H](C)CO)C(=O)c2cc(NC(=O)CCN3CCOCC3)ccc2O[C@@H]1CN(C)C(=O)Nc1ccccc1`: “inactive”. For `COC(=O)[C@@]12O[C@@H]1[C@H](O[C@@H]1O[C@H](CO)[C@@H](O)[C@H](O)[C@H]1O)C[C@H]1[C@]3(C)C[C@@H](c4ccoc4)OC(=O)[C@H]3CC[C@]12C`, the cytotoxicity call is “active”. As to `C[C@@H]1CCCCO[C@H](CN(C)Cc2ccc(C(F)(F)F)cc2)[C@@H](C)CN([C@H](C)CO)C(=O)c2cc(NS(C)(=O)=O)ccc2O1`, the cytotoxicity call was “inactive”. `OC[C@H]1O[C@H](C#Cc2ccccc2)C=C[C@@H]1O`: the cytotoxicity call is “inactive”.

For the compound `Cc1noc(C)c1S(=O)(=O)Nc1ccc2c(c1)C(=O)N([C@@H](C)CO)C[C@H](C)[C@@H](CN(C)S(=O)(=O)c1ccc(F)cc1)O2`, the cytotoxicity call is “inactive”. Next, `O=C(CN1CCOCC1)NCC[C@H]1CC[C@H](NC(=O)c2ccc3c(c2)OCO3)[C@H](CO)O1`: “inactive”; `Oc1cccc(O)c1O`: “inactive”. Next, `S=c1[nH]cnc2nc[nH]c12`: “active”; `C[C@H]1CCCCO[C@H](CN(C)C(=O)Nc2ccc(F)cc2)[C@@H](C)CN([C@@H](C)CO)C(=O)c2cc(NC(=O)c3ccncc3)ccc2O1`: “inactive”; `Cc1noc(C)c1S(=O)(=O)Nc1ccc2c(c1)C(=O)N([C@@H](C)CO)C[C@@H](C)[C@@H](CN(C)C(=O)Nc1cccc3ccccc13)OCCCC[C@@H](C)O2`: “active”. The entry for `C[C@@H]1CCCCO[C@H](CN(C)S(=O)(=O)c2ccc(Cl)cc2)[C@@H](C)CN([C@@H](C)CO)C(=O)c2cc(NC(=O)CCC(F)(F)F)ccc2O1` is “inactive”; for `CO[C@H](CN(C)C(=O)C1CCOCC1)[C@@H](C)CN(C(=O)Nc1ccc(C(F)(F)F)cc1)[C@H](C)CO` it is “inactive”. Turning to `C[C@H](CO)N1C[C@H](C)[C@H](CN(C)S(=O)(=O)c2ccc(Cl)cc2)Oc2c(NC(=O)c3ccc(-c4nccs4)cc3)cccc2C1=O`, the cytotoxicity call was “active”. Consider `CC(=O)N1[C@@H]2Cn3c(ccc(-c4ccccc4)c3=O)[C@H]1[C@@H](C(=O)NCCCN1CCOCC1)[C@@H]2CO`, for which the cytotoxicity call is “inactive”.

With `COC(=O)[C@@H]1N2C(=O)[C@@H](N3C[C@](C)(OC)O[C@@H](Cc4ccccc4)[C@H]3/C=C/C3CC3)[C@H]2SC1(C)C`, the cytotoxicity call is “inactive”. On to `COCC(=O)Nc1ccc2c(c1)OC[C@H](C)N(C(=O)Cc1cccnc1)C[C@H](C)[C@@H](OC)CN(C)C2=O`, for which the cytotoxicity call was “inactive”. The entry for `COc1ccc(C#Cc2ccc3c(c2)O[C@H](CN(C)C(=O)c2ccccn2)[C@H](C)CN([C@@H](C)CO)S3(=O)=O)cc1` is “active”. Take `C[C@@H]1CCCCO[C@@H](CN(C)C(=O)Cc2ccccc2)[C@H](C)CN([C@H](C)CO)C(=O)c2cc(NC(=O)Nc3ccc(F)cc3)ccc2O1`: the cytotoxicity call is “active”. Next, `Cc1ccccc1-c1ccc2c(c1)O[C@@H](CN(C)C(=O)Nc1ccc(C(F)(F)F)cc1)[C@@H](C)CN([C@@H](C)CO)S2(=O)=O`: “inactive”; `C[C@H]1CN([C@@H](C)CO)C(=O)c2cc(NC(=O)Nc3cccc4ccccc34)ccc2O[C@@H]1CN(C)Cc1ccc(C(=O)Nc2ccccc2N)cc1`: “inactive”; `Cc1nc2c(cc1C(=O)NN)c(=O)n(C)c(=O)n2C`: “inactive”.

Turning to `C[C@H]1CCCCO[C@H](CN(C)C(=O)Nc2ccc3c(c2)OCO3)[C@@H](C)CN([C@@H](C)CO)C(=O)c2cc(NS(=O)(=O)c3ccc(F)cc3)ccc2O1`, the cytotoxicity call was “inactive”. With `O=C(NC1Cc2ccccc2C1)[C@@H]1[C@@H](CO)[C@@H]2Cn3c(cccc3=O)[C@@H]2N1C(=O)c1cnccn1`, the cytotoxicity call is “inactive”. Next, `Cc1nc(N)c(C(=O)O)nc1C`: “inactive”.

Consider `c1ccc(-c2n[nH]c3c2CCC3)cc1`, for which the cytotoxicity call is “inactive”. With `O=C(C[C@H]1CC[C@H]2[C@@H](COC[C@H](O)CN2Cc2cc(F)ccc2F)O1)N[C@H]1CCN(Cc2ccccc2)C1`, the cytotoxicity call is “inactive”. For `O=C(NC[C@@H](O)CO)[C@]1(Cc2ccccc2)N=C(c2ccc(OCCCO)cc2)O[C@@H]1c1ccccc1`, the cytotoxicity call was “inactive”. The entry for `C[C@]1(C(=O)NCC(F)(F)F)c2ccccc2C(=O)N(Cc2cc(F)cc(C(F)(F)F)c2)[C@H]1c1ccc(CO)cc1` is “inactive”.

Regarding `O=C(C[C@H]1C=C[C@@H](NC(=O)CN2CCOCC2)[C@@H](CO)O1)NCCc1ccccc1`, the cytotoxicity call was “inactive”.

Turning to `C[N+](C)(C)CCCC[C@@H]1NC(=O)[C@H]2C[C@@H](C(=O)NCc3ccc(F)cc3)[C@@H](c3ccc(O)cc3)N2C1=O`, the cytotoxicity call is “inactive”.

Consider `CC(C)NCC(O)COc1ccc(CC(N)=O)cc1` (configuration not stated), for which the cytotoxicity call is “inactive”. Turning to `Cc1ccc(S(=O)(=O)N(C)C[C@H]2Oc3ccc(NS(=O)(=O)c4cn(C)cn4)cc3CC(=O)N([C@H](C)CO)C[C@@H]2C)cc1`, the cytotoxicity call is “inactive”. For `Cc1noc(C)c1S(=O)(=O)N(C)C[C@H]1Oc2ccc(NC(=O)CCCN(C)C)cc2C(=O)N([C@H](C)CO)C[C@@H]1C`, the cytotoxicity call was “inactive”. The entry for `CCCN(C)C[C@H]1Oc2cc(C#Cc3cccc(OC)c3)ccc2S(=O)(=O)N([C@@H](C)CO)C[C@H]1C` is “inactive”; for `COc1ccc(NC(=O)N(C)C[C@@H]2Oc3c(NC(=O)c4cc(C)nn4C)cccc3C(=O)N([C@@H](C)CO)C[C@H]2C)cc1` it is “inactive”. As to `C[C@@H]1CN([C@H](C)CO)C(=O)Cc2cc(NS(=O)(=O)c3cn(C)cn3)ccc2O[C@@H]1CN(C)CC1CC1`, the cytotoxicity call is “inactive”. For `C[C@@H]1CN([C@@H](C)CO)C(=O)CCCn2cc(nn2)CO[C@H]1CN(C)S(=O)(=O)c1ccc2c(c1)OCCCO2`, the cytotoxicity call is “inactive”. Next, `C[C@@H]1CN([C@H](C)CO)C(=O)Cc2cc(NC(=O)Cc3ccccc3)ccc2O[C@H]1CN(C)Cc1ccc(Cl)c(Cl)c1`: “inactive”; `COCCOC(=O)N1C(=O)[C@@]2(c3cc(C#CCCO)ccc31)[C@H](c1ccccc1OCCO)N1[C@H](c3ccccc3)[C@H](c3ccccc3)OC(=O)[C@H]1[C@@H]2C(=O)N1CCc2cc(OC)c(OC)cc2C1`: “inactive”; `CC(C)NC(=O)Nc1ccc2c(c1)C(=O)N([C@@H](C)CO)C[C@@H](C)[C@H](CN(C)C(=O)Nc1ccc(C(F)(F)F)cc1)OCCCC[C@H](C)O2`: “inactive”. Next, `COc1ccc(S(=O)(=O)N(C)C[C@@H]2OCCCC[C@@H](C)Oc3ccc(NC(=O)CCC(F)(F)F)cc3C(=O)N([C@H](C)CO)C[C@H]2C)cc1`: “inactive”. Take `C[C@@H]1CN([C@@H](C)CO)C(=O)Cc2cc(NC(=O)Cc3ccccc3)ccc2O[C@@H]1CN(C)S(=O)(=O)c1ccc(F)cc1`: the cytotoxicity call is “inactive”. Next, `C[C@@H]1CN([C@@H](C)CO)C(=O)c2cc(NC(=O)Nc3ccc4c(c3)OCO4)ccc2O[C@@H](C)CCCCO[C@H]1CN(C)Cc1ccncc1`: “inactive”; `CN(C)CCCN1c2ccccc2CCc2ccccc21.Cl`: “active”; `C[C@H](CO)N1C[C@H](C)[C@@H](CN(C)Cc2ccc3c(c2)OCO3)OCCCC[C@H](C)Oc2ccc(NC(=O)Nc3ccc(F)cc3)cc2C1=O`: “active”. In the case of `C[C@@H]1CCCCO[C@H](CN(C)C(=O)Nc2ccc(C(F)(F)F)cc2)[C@@H](C)CN([C@@H](C)CO)C(=O)c2cc(NC(=O)Nc3cccc4ccccc34)ccc2O1`, the cytotoxicity call is “inactive”. Next, `C[C@@H]1CN([C@H](C)CO)C(=O)Cc2cc(NC(=O)Nc3cccc4ccccc34)ccc2O[C@@H]1CN(C)Cc1ccc(Cl)c(Cl)c1`: “active”. Take `NC(CC(=O)O)C(=O)O` (configuration not stated): the cytotoxicity call is “inactive”. Next, `COc1ccccc1CNC(=O)C[C@@H]1CC[C@H]2[C@@H](COC[C@@H](O)CN2C(=O)Nc2ccc(F)cc2)O1`: “inactive”.
